Screening data (PubChem BioAssay)
Sampled rows, rich in hits. Any-hit rate of the full collection: about 3.6%.
NFkB transloc inh: inhibitors of IL-1B driven NFkB p65 nuclear import, primary screen, imaging, HUVEC, IL-1B stimulus, high-content imaging; HUVEC IL-1B NFkB p65 nuclear translocation imaging; inhibition, % at 2 µM; 94,000 compounds, 0.43% hits; AID 796, 2007;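 active = inhibition above about 30% together with a positive call from visual inspection of the well image, limit read from the data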;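 also: nuclear over cytoplasmic p65 intensity ratio measured by imaging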
ERb coact inh: inhibitors of ERβ-SRC1 coactivator interaction, primary screen, biochemical, TR-FRET, ERβ LBD, SRC-1 peptide; Estrogen receptor beta (Homo sapiens), Q92731; TR-FRET ER-beta LBD / SRC1-Cy5 peptide binding; receptor agonist-loaded with 1 µM estradiol; inhibition, % at 25.6 µM; 86,000 compounds, 1.3% hits;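 active = compounds whose percent inhibition of the receptor-coactivator binding signal exceeds about 50% in the single-dose screen, limit read from the data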
Target sequence (Q92731 whole entry, looked up, the tested form may be a part): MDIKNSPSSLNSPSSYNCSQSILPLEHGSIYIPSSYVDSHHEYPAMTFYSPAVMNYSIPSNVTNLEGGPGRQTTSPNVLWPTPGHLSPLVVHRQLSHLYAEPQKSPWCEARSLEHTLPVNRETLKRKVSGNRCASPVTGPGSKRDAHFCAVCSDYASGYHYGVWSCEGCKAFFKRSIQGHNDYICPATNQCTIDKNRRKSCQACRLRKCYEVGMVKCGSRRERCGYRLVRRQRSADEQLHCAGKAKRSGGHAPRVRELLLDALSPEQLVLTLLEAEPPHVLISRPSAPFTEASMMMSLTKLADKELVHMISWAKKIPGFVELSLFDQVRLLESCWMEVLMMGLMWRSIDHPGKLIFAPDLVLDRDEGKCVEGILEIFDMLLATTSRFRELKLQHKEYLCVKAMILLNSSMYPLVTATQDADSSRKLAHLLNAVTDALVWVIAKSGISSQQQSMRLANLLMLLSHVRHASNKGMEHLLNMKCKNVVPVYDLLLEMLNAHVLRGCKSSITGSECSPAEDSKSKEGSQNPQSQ
ERa SRC1 inh: ERα–SRC-1 coactivator interaction inhibitors, primary screen, biochemical, TR-FRET, ERα LBD, estradiol-bound | Estrogen receptor (Homo sapiens), P03372 | TR-FRET ER-alpha LBD / SRC-1 peptide | inhibition, % at 25.6 µM | 86,000 compounds, 1.7% hits | AID 629, 2007; in the data active = inhibition above about 50%
IL1B cytotox: cytotoxicity in IL-1B stimulated HUVEC, primary screen, cytotoxicity control for IL-1B NFkB translocation project, imaging, Hoechst nuclear count, IL-1B stimulus. AID 845, 2007. 94,000 compounds, 0.41% hits. cell count reduction, % at 2 µM. HUVEC cell count loss;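 active = cell count reduction more than 3 SD above the screen-wide mean, cut at about 70% in these data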
ERa SRC1 pot: enhancers of ERα–SRC-1 coactivator binding, primary screen, biochemical, TR-FRET, ERα LBD, low estradiol; AID 639, 2007; coactivator binding (% of control), % at 25.6 µM; 86,000 compounds, 1.3% hits; TR-FRET ERalpha-LBD/SRC-Cy5 coactivator binding, 2 h; 100 = basal binding, no effect; Estrogen receptor (Homo sapiens), P03372; in the data active = activity above about 200%;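 also: binding measured in presence of low estradiol as agonist stimulus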
NFkB transloc pot: enhancers of NFkB p65 translocation in HUVEC – imaging, IL-1B stimulus, high-content imaging, primary screen; AID 819, 2007; activation, % at 2 µM; HUVEC IL-1B NFkB p65 nuclear translocation imaging; 94,000 compounds, 0.3% hits;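 active = activation above 40%, about the mean plus 3 SD, also judged a hit on visual image review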;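 also: percent activation is computed from the nuclear over cytoplasmic p65 intensity ratio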
Hits are given with their value; . = inactive; / = not tested or not shown; [ ] = another dose, or the depositor's remark.

SMILES	NFkB transloc inh	ERb coact inh	ERa SRC1 inh	IL1B cytotox	ERa SRC1 pot	NFkB transloc pot
CCCOc1ccc(C(=O)CCC(=O)OCC(=O)Nc2cc(C)on2)cc1	.	/	/	.	/	.
CC(=O)Nc1nc(CC(C)C)cc2c1c(=O)oc1ccccc12	.	.	.	.	.	.
CCOC(=O)c1ccc(NC(=O)COc2ccc(-n3cnnn3)cc2)cc1	.	82[fluorescence artefact?]	91[fluorescence artefact?]	.	.	.
COCC(=O)Nc1c(C(=O)Nc2ccccc2OC)oc2ccccc12	.	.	.	.	213[fluorescence artefact?]	.
Cc1ccc(C(C)C)c(OCCNc2nc3c(c(=O)n(C)c(=O)n3C)n2C)c1	/	.	.	/	.	/
CCOC(=O)c1ccc(NC(=O)CCOc2ccccc2)cc1	.	.	.	.	659[fluorescence artefact?]	.
CC(=O)Nc1nc2c(c3c1c(=O)oc1ccccc13)CC(C)CC2 (stereo unspecified)	.	.	.	.	226.7[fluorescence artefact?]	.
Cc1occc1C(=O)NCc1cccc(CNC(=O)c2ccoc2C)c1	.	.	64.5	.	.	.
O=C(COc1ccc(/C=N/NS(=O)(=O)c2ccccc2)cc1)Nc1ccc(F)cc1	.	/	/	84.3	/	.
COc1ccc2c(c1)c1nc3ccccc3nc1n2CCn1c(=O)oc2ccccc21	.	/	/	.	/	.
CCOC(=O)N1CCN(c2cc(NCCC(=O)O)c3c4c(onc24)-c2ccccc2C3=O)CC1	/	65.0[fluorescence artefact?]	.	/	.	/
CC1=C(C#N)C(c2ccc3ncccc3c2)C(C#N)=C(C)N1	50	.	.	.	.	.
O=C(C1CCCCC1)N(Cc1nc2sc3c(c2c(=O)[nH]1)CCCC3)Cc1cccs1	.	.	.	.	.	.
COCc1nnc(NS(=O)(=O)c2c(C)cc(C)cc2C)s1	.	.	.	.	.	.
COC(=O)c1cccc(CSc2nnc(C)s2)c1	.	.	.	.	.	.
CC(=O)Nc1c(C(=O)N2CCN(c3ncccn3)CC2)cnn1-c1ccccc1Cl	.	.	.	.	.	40
CCOC(=O)C1CSC(CC(=O)Nc2ccc(Cl)c(Cl)c2)C(=O)N1 (stereo unspecified)	.	.	.	.	.	.
CSc1cccc(NC(=O)Nc2ccc(Cl)cc2)c1	76	.	.	.	.	.
Nc1nonc1NC(=O)CSc1ncccc1C(=O)O	.	63.8	.	.	.	.
CCOC(=O)CCS(=O)(=O)c1nc(-c2ccccc2)cc(C(F)(F)F)n1	.	.	.	.	.	.
CC/C(=N/Nc1ccccc1)c1cnnc(-c2ccccc2)n1	.	60.3	82.3[fluorescence artefact?]	.	.	.
O=C(Cn1nnc2ccccc21)N/N=C\C=C\c1ccccc1	.	/	/	88	/	.
CCOC(=O)C(C(C)=O)c1c(Br)c(O)c(O)c2c(C(=O)c3ccc(C)cc3)coc12 (stereo unspecified)	.	72[fluorescence artefact?]	.	.	.	.
O=C(Nc1ccc(F)cc1)N1CCOCC1	.	.	.	.	.	.
O=S(=O)(c1cccc(-c2csc(-c3ccccc3)n2)c1)N1CCOCC1	.	.	.	.	272	.
SMILES	NFkB transloc inh	ERb coact inh	ERa SRC1 inh	IL1B cytotox	ERa SRC1 pot	NFkB transloc pot
Cc1ccc(C(=O)N2c3ccccc3N(Cc3ccccc3)C(=O)C2(C)C)cc1	.	.	.	.	.	.
COc1ccc(Nc2nnc(SCc3cc(=O)n4ccsc4n3)s2)cc1	.	52.1	76.4[fluorescence artefact?]	.	.	.
O=C(C1CCN(c2nnc(-n3cccc3)s2)CC1)N1CCN(Cc2ccc3c(c2)OCO3)CC1	/	.	.	/	.	/
Cc1ccc(-c2nn3c(C)nnc3s2)cc1NC(=O)C(C)C	.	.	.	.	.	42.2
Cn1c(Oc2ccccc2NCc2cccc(Br)c2)cc(=O)n(C)c1=O	.	.	.	.	.	.
c1ccc(Cn2cnc3ccccc32)cc1	.	.	.	95	.	.
COc1ccc(-n2c(C)cc(C(=O)Cn3c(NCCO)nc4ccccc43)c2C)cc1	.	.	.	.	.	41
COc1ccc(-c2nnc3sc(COc4ccc(C)cc4)nn23)cc1	.	.	.	.	.	.
